Data on 5 targets can be found in the supplement of paper PMC3616981.

Compound in this assay: CC(C)c1cccc(C(C)C)c1N1C(=O)c2ccc(O)cc2C1=O
The experiment in a line: reporter fold induction vs vehicle; higher = higher reporter activity. The protocol: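 Attagene multiplexed transcription-factor reporter assay (48 cis response elements and 25 trans nuclear-receptor constructs) treated with 5HPP-33 at 8 concentrations (0.091–200 µM). The response is fold induction of reporter activity relative to vehicle control. Cell line and time not stated in the paper; tested in ToxCast Phase II for this study.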

For the target ERE_CIS, the reporter fold induction (0.091 µM) was determined as 1.55; the reporter fold induction (0.274 µM) was 2.27; the reporter fold induction (0.823 µM) turned out to be 1.01; the reporter fold induction (2.469 µM) was found to be 0.967; the reporter fold induction (7.407 µM) came out at 4.09; the reporter fold induction (22.22 µM) was 3.27. Also, the reporter fold induction (66.67 µM) was 4.08 and the reporter fold induction (200 µM) was found to be 0.978.

Take THRa1_TRANS: the reporter fold induction was 1.06 (0.091 µM); 1.01 (0.274 µM); 1.07 (0.823 µM); 1.3 (2.469 µM); 0.83 (7.407 µM); 0.993 (22.22 µM). For the same target, the reporter fold induction by setting is: (66.67 µM) 1.35; (200 µM) 0.658.

Consider NRF1_CIS, for which the reporter fold induction turned out to be 1.01 (0.091 µM); 0.997 (0.274 µM); 1.04 (0.823 µM); 1.01 (2.469 µM); 0.978 (7.407 µM); 0.868 (22.22 µM). The reporter fold induction is, setting by setting: (66.67 µM) 1.02; (200 µM) 1.44.

For E_Box_CIS, the reporter fold induction was 1.04 (0.091 µM); 0.955 (0.274 µM); 1.02 (0.823 µM); 0.967 (2.469 µM); 1.11 (7.407 µM); 0.945 (22.22 µM). The reporter fold induction (66.67 µM) was found to be 1.06 and the reporter fold induction (200 µM) was found to be 0.895.

Turning to M_06_CIS, the reporter fold induction reads like this: (0.091 µM) 0.997; (0.274 µM) 0.997; (0.823 µM) 1.01; (2.469 µM) 0.995; (7.407 µM) 1.02; (22.22 µM) 1.02. Further, the reporter fold induction (66.67 µM) is 0.98 and the reporter fold induction (200 µM) was found to be 1.09.
